Source: PubChem BioAssay (National Center for Advancing Translational Sciences (NCATS))
pAkt inh: Akt phosphorylation inhibition. AID 651550. Neuro2A IGF-stimulated pAkt S473 HTRF, 20 min; stronger effect = lower value. actives 0.32% (n = 360,000). activity change, % for hits at 50 µM; in the data active = activity change below about -80%; inconclusive = mostly about -51% to -80%; also: % is scaled to controls: 0 for no effect and ±100 for the full control effect
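Neuro2A cells in DMEM with 0.5% FBS, overnight at 37 deg C, given compound at single 50 µM final, then IGF (6 nM final) for 20 min at 37 deg C. Lysed; phospho-Akt Ser473 by HTRF after 24 h, 665/615 ratio.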
LDHA block: blocks human lactate dehydrogenase A | activity change, % (values are at about 110 or 230 µM) | AID 1347041 | actives 0.15% (n = 480,000) | purified LDHA, NADH/diaphorase-resazurin fluorescence; stronger effect = lower value; in the data active = activity change below about -30%; inconclusive = mostly about -25% to -30%;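 also: plate controls were DMSO wells for no effect and wells without enzyme for full effect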
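Resorufin fluorescence (ex540/em590), read at 0 and 20 min after diaphorase/resazurin addition, reports the NADH left after a 5 min room-temperature reaction of 2 nM human LDH5 with 0.06 mM NADH and 0.2 mM pyruvate.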
CXXC DNA block: inhibitors of human MLL CXXC domain-DNA interaction. AID 2662. Potency, µM (highest dose often 115 µM), for inactives: at the highest dose activity change, negative = inhibition, hits mostly inhibitors. MLL-CXXC / FITC-HOXA9 DNA fluorescence polarization. Q03164. actives 0.037% (n = 290,000); active = well fitted inhibition curve with a large enough effect in the polarisation, with a control signal flat, not every such curve was filed as active; inconclusive = small, poorly fitted or top-dose-only effect, or effect the other way, or a change in a side signal; inactive = no such curve, though single readings can be large or run the other way; the % refers to the polarisation; also: potency is read from the fitted curve at half-maximal effect
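Fluorescence polarization: 7 uM MLL-CXXC (stock) preincubated 5 min with compounds, then 50 nM fluorescein-HOX-A9 DNA (stock) added; 30 min ambient. Buffer 50 mM Tris-HCl pH 7.5, 50 mM NaCl, 1 mM DTT, 0.05% BSA.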
Menin MLL FP TR: menin-MLL binding inhibition, Texas Red mutant peptide; O00255; Menin + Texas Red MLL mutant peptide, fluorescence polarization; Potency, µM (series often up to 61.6 µM), for inactives: at the top dose FP activity change, negative = inhibition, actives largely listed as inhibitors; actives 0.23% (n = 270,000); AID 1768; active = well fitted inhibition curve with a large enough effect in the polarisation, with a control signal flat, not every such curve was filed as active; inconclusive = small, poorly fitted or top-dose-only effect, or effect the other way, or a change in a side signal; inactive = no such curve, though single readings can be large or run the other way; the % refers to the polarisation; also: potency is read from the fitted curve at half-maximal effect; % of control where 0% means no effect
IDH1 R132H inh: human IDH1 R132H inhibition. O75874. IDH1-R132H enzyme, NADPH consumption, diaphorase/resazurin fluorescence. Potency, µM (series often up to 76.6 µM), without a hit: at the highest dose activity change, negative = inhibition, most hits filed as inhibitors. actives 0.093% (n = 390,000); also: potency is read from the fitted curve at half-maximal effect; % is scaled to controls: 0 for no effect and ±100 for the full control effect; nearly all actives have a fitted effect of over 65% in size
Target sequence (O75874 whole entry R132H, stated change not applied): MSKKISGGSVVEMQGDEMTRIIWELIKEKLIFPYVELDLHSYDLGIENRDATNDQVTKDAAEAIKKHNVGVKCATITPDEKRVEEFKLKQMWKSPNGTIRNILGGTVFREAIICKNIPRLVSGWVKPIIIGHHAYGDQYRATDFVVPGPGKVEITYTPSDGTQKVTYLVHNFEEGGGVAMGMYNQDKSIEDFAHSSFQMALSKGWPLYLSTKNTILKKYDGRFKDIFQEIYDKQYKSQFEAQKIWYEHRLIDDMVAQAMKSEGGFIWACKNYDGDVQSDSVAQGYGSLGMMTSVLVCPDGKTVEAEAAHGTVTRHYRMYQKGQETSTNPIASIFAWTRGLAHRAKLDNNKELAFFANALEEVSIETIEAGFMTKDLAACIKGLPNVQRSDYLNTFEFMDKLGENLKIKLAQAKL
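IDH1-R132H (0.5 ug/mL dispensed) in pH 7.5 Tris buffer was preincubated 30 min with compound, then given a substrate mix of 0.016 mM NADPH and 2 mM alpha-KG for 80 min at room temperature; remaining NADPH was read by diaphorase/resazurin fluorescence.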
Menin-MLL FL inh: displaces fluorescein MLL peptide from human menin; 290,000 tested, under 10 active; FP activity change, % at 61.4 µM; Fluorescence polarization, fluorescein-MLL peptide displacement from menin; AID 1766; active = well fitted curve in the direction sought with a large enough effect in the polarisation, not every such curve was filed as active; inconclusive = small, poorly fitted or top-dose-only effect, or effect the other way, or a change in a side signal; inactive = no such curve, though single readings can be large or run the other way; the % refers to the polarisation; also: % of control where 0% means no effect
IDH1 autofl: interferes with resorufin fluorescence in IDH1 counter-screen; Resorufin detection reagent fluorescence interference, cell-free; inhibition of signal, % at 51.2 µM; 750 tested, under 10 active; AID 623980; shares compounds with IDH1 R132H inh;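 also: 0% = wells with normal resorufin and full inhibition = wells lacking resorufin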
IDH1 WT: selectivity of mutant IDH1 inhibitors: human wild-type IDH1; Potency, µM (series often up to 115 µM), without a hit: top-dose activity change, negative = inhibition, actives largely listed as inhibitors; WT IDH1 enzyme, NADPH diaphorase/resazurin fluorescence; shares compounds with IDH1 R132H inh; actives 9% (n = 750);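 also: potency is read from the fitted curve at half-maximal effect; 0% = full WT IDH1 enzyme control and full inhibition = no enzyme wells; nearly all actives have a fitted effect of over 55% in size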
Target sequence (O75874 whole entry, looked up): as the sequence (O75874 whole entry R132H, stated change not applied) above, with H132R counted along it
IDH1 R132H conf: mutant IDH1 (human) inhibition, confirmed; actives 83% (n = 750); Potency, µM (titrated, usually from 76.6 µM), for inactives: at the highest dose activity change, negative = inhibition, most hits filed as inhibitors; shares compounds with IDH1 R132H inh; IDH1 R132H enzyme, NADPH diaphorase/resazurin fluorescence; also: potency is read from the fitted curve at half-maximal effect; nearly all actives have a fitted effect of over 50% in size
An asterisk follows results filed as active; i = inactive; ? = inconclusive; . = no result shown. Shown are actives, neighbours in structure and some others; about 0.54% of the full set was active somewhere. Unless noted, calls follow the shape of the dose curve; as a rule, active = well fitted curve in the direction sought with a large enough effect; inconclusive = small, poorly fitted or top-dose-only effect, or another doubt; inactive = no such curve, though single readings can be large; an effect the other way counts as inactive or inconclusive.

SMILES | pAkt inh | LDHA block | CXXC DNA block | Menin MLL FP TR | IDH1 R132H inh | Menin-MLL FL inh | IDH1 autofl | IDH1 WT | IDH1 R132H conf
COc1ccc(C2C(C#N)=C3NC(=O)c4c(sc5c4CCCCC5)N3C3=C2C(=O)CC(C)(C)C3)cc1 (configuration not stated) | i | 1.7 | -12.9% | -0.4% | ? | ? | 4.9 | 0.7% | -19.6%
CCCn1c(=O)c2ccc(C(=O)NC(C)CC)cc2n2c(SCc3ccccc3)nnc12 (configuration not stated) | . | -0.3 | . | . | . | . | . | . | .
CCOC(=O)C1C(=O)CC(C)(O)C(C(=O)OCC)C1c1ccco1 (configuration not stated) | i | -1.8 | 7.4% | 16.2% | -4.4% | 2.1 | . | . | .
CC(=O)Nc1ccc(S(=O)(=O)Nc2ccc(Cc3ccncc3)cc2)cc1 | i | -16.0 | 6.8% | 0.1% | 1.7% | -6.0 | . | . | .
CC(=O)Nc1ccc(O)cc1[N+](=O)[O-] | i | 2.7 | 5.5% | 24.7% | 3.0% | 3.0 | . | . | .
CC(=O)C1=C(c2cccc([N+](=O)[O-])c2)N(C(C)=O)n2c(C)nnc2S1 | i | ? | -7.1% | 12.8% | 20.7µM* | -0.6 | -8.8 | i | 3.16µM*
CCOC(=O)CSC1=C(C#N)C(c2ccccc2OCC)C(C#N)C(=O)N1 (configuration not stated) | i | -24.4 | 0.2% | ? | 46.5µM* | 5.9 | -0.8 | 84.1% | 50.1µM*
c1cn2cc(-c3ccc4c(c3)OCO4)nc2s1 | . | 0.0 | -5.4% | -1.9% | 23.3µM* | 0.2 | -4.3 | 140.6% | 50.1µM*
O=C(Nc1ccc(S(=O)(=O)N2CCCC2)cc1)c1cccs1 | i | -2.2 | -2.0% | ? | 3.2% | -1.1 | . | . | .
CC(C)C[C@@H](CN1CCC[C@@H]1CN1C(=O)C(=O)NC[C@@H]1Cc1ccccc1)N1C[C@H](Cc2ccc(O)cc2)N(CC2CCCCCC2)C(=O)C1=O | i | 1.4 | . | . | 28.2µM* | . | -5.6 | 0.1% | 11.2µM*
C[C@@H]1CN([C@@H](C)CO)C(=O)CCCn2cc(nn2)CO[C@H]1CN(C)S(=O)(=O)c1cccc(F)c1 | i | -2.0 | . | . | 0.0% | . | . | . | .
CCc1ccc2oc(=O)cc(CN3CCN(c4ccccc4F)CC3)c2c1 | . | 5.6 | . | . | . | . | . | . | .
CC1CCN(Cc2cnc(Cl)s2)CC1 | i | -3.6 | 11.0% | -3.1% | -2.0% | -3.0 | . | . | .
Cc1ccc(Sc2ccc(NC(=O)CCl)cc2)c(C)c1 | i | -0.1 | 4.0% | 5.9% | 52.1µM* | 9.6 | 3.5 | ? | 44.7µM*
CCCC(NC(=O)CCc1c(C)c2cc3c4c(oc3c(C)c2oc1=O)CCCC4)C(=O)O (configuration not stated) | i | -0.2 | 29.0% | -18.4% | 41.4µM* | -6.9 | 0.0 | -9.1% | 28.2µM*
CCCCn1nc(C(=O)Nc2cc(OC)ccc2OC)c2ccccc2c1=O | . | 10.4 | . | . | . | . | . | . | .
Cc1cc(C#N)c(C)c(SCc2[nH]nc3c2C(c2ccccc2)C(C#N)=C(N)O3)n1 (configuration not stated) | . | 0.0 | -7.3% | ? | ? | 1.3 | 2.6 | ? | 35.5µM*
CCc1ccc(-n2c(=O)c3c(C)c(C(=O)N(C)C)sc3n(Cc3cccc(C)c3)c2=O)cc1 | . | -1.4 | . | . | ? | . | -3.3 | -9.7% | 31.6µM*
O=C1NC[C@H](Cc2ccccc2)N(C[C@H]2CCCN2C[C@H](Cc2ccccc2)N2C[C@H](Cc3ccc(O)cc3)N(CC3CCCCCC3)C(=O)C2=O)C1=O | i | -0.8 | . | . | ? | . | 1.4 | -4.7% | 10µM*
CCc1ccc(Sc2cc(C(=O)NC(C)CC)c3ccccc3n2)cc1 (configuration not stated) | . | 3.5 | . | . | ? | . | -4.6 | -12.1% | ?
COc1ccc(-c2sc(Nc3ccc(F)c(F)c3F)nc2CCC(=O)NN)cc1 | i | -1.5 | -10.2% | ? | 29.3µM* | -4.2 | -9.4 | -21.1% | 28.2µM*
Cc1ccc(-n2c(=O)c3c(C)c(C(=O)N(C)C)sc3n(Cc3ccccc3C)c2=O)cc1C | . | 1.0 | . | . | ? | . | -4.7 | 2.0% | 22.4µM*
Cc1ccccc1CN(C)C(C(=O)NC1CC1)c1ccc(F)cc1 (configuration not stated) | . | 5.3 | . | . | . | . | . | . | .
CN(C)Cc1c(C(=O)N/N=C/c2ccccc2OCc2c(F)cccc2Cl)nnn1-c1nonc1N | i | -2.9 | -12.5% | -3.9% | 36.9µM* | -4.1 | -4.1 | -0.3% | 7.08µM*
C=CCN1C(=O)COc2ccc(NC(=O)c3cc(=O)c4cc(C)ccc4o3)cc21 | . | 0.2 | . | . | . | . | . | . | .
SMILES | pAkt inh | LDHA block | CXXC DNA block | Menin MLL FP TR | IDH1 R132H inh | Menin-MLL FL inh | IDH1 autofl | IDH1 WT | IDH1 R132H conf
Cc1cc(C)nc(NC2=NCC(=O)N2c2cc(Cl)cc(Cl)c2)n1 | i | -8.8 | 3.0% | 17.2% | -2.4% | 3.8 | . | . | .
O=C1ON=C(c2ccccc2)/C1=C/c1ccc(O)c(O)c1 | i | 2.0 | -19.6% | 30.2% | 1.8% | ? | . | . | .
CC(C)OC(=O)CSc1nc(N2CCOCC2)c2c(c1C#N)CC(C)(C)OC2 | i | -4.8 | 5.6% | ? | ? | 2.5 | -6.5 | 4.6% | 35.5µM*
COc1cc(/C=C2\SC(c3ccc(C)cc3)=NC2=O)cc(OC)c1OC | i | -3.8 | 0.4% | 8.9% | -0.5% | ? | . | . | .
CC(=O)C1CCN(c2ncc(-c3ccc4c(c3)OCCCO4)s2)CC1 | . | -4.3 | . | . | . | . | . | . | .
CCN(Cc1ccc(OC)c(OC)c1)C(=O)c1oc2ccc(Br)cc2c1C | . | -3.4 | . | . | . | . | . | . | .
O=C(Nc1ccc(Br)cc1F)c1ccc2nc(N3CCCCC3)sc2c1 | . | 1.8 | . | . | . | . | . | . | .
Nc1nonc1-c1noc(CCCOc2ccc(Cl)cc2Cl)n1 | i | 1.4 | 3.7% | 15.2% | 3.3% | -0.4 | . | . | .
O=C(CSc1nc2ccccc2s1)Nc1nc2ccccc2s1 | . | -0.1 | . | . | . | . | . | . | .
